# Measurements published in PubChem BioAssay (NCI).
# About 83,000 compounds went through this panel and 20% of them were active in at least one assay; those are over-represented in the sample as a whole.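 Cell lines were cultured in 96-well plates, exposed to a single compound concentration, and assessed for percent growth 48 hours later.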 Values without a mark were called inactive. Active and inactive are the calls of the source. Rule for the calls: active = growth percent below 10; inactive = the rest.
# System: SR leukemia
# Test: NCI-60 one-dose screen, 48 h (100 = growth as untreated, 0 = no growth, -100 = all killed)
# Conditions: 10 µM unless noted
row,SMILES,growth
1,COc1cc(-c2cc3ncccc3c3nc(OCCN(C)C)c4cccnc4c23)cc(OC)c1OC,8.77% (active)
2,CN(C)CCCC1(c2ccc(F)cc2)OCc2cc(-c3ccc(C(F)(F)F)nc3)ccc21 (centres undefined),11.9%
3,Cn1cc(-c2csc(-c3cn(CCNC(=O)OC(C)(C)C)c4ccccc34)n2)c2cccnc21,75.6%
4,N#CC1=C(N)Oc2c(c(N)nn2-c2ccccc2)C1c1ccc(Cl)cc1Cl (centres undefined),97.3%
5,CCN1CCN(C(=O)[C@]23CC[C@@H](C)[C@H](C)[C@H]2C2=CC[C@@H]4[C@@]5(C)C/C(=C/c6cccc(OC)c6OC)C(=O)C(C)(C)[C@@H]5CC[C@@]4(C)[C@]2(C)CC3)CC1,5.2% (active)
6,Cc1csc(Nc2nc(-c3ccc(Cl)cc3)nc(C(Cl)(Cl)Cl)n2)n1,57%
7,COc1ccc(/C=C(\C#N)c2cc3ccccc3n2S(C)(=O)=O)cc1,53.1%
8,Cc1cc(Cl)c2c(N(C)C)cccc2n1,75%
9,O=C1c2ccccc2NC(c2cn(-c3ccccc3)nc2-c2cccs2)N1Cc1ccccc1 (centres undefined),66.8%
10,COCCNC1=C(Cl)C(=O)c2ccccc2C1=O,105%
11,Oc1ccc(Nc2ccccc2)cc1,94.2%
12,COC(=O)[C@]12CC[C@@H](C)[C@H](C)[C@@H]1C1=CC[C@@H]3[C@@]4(C)C[C@@H](OC(C)=O)[C@H](OC(C)=O)[C@@](C)(COC(C)=O)[C@@H]4[C@H](O)C[C@@]3(C)[C@]1(C)CC2,2.75% (active)
13,Cc1c(C)c2c(c(C)c1NC(=O)CCCCCCC(=O)O)CCC(C)(CCCC(C)CCCC(C)CCCC(C)C)O2 (centres undefined),6.23% (active)
14,Cc1ccc(Cc2cnc(NC(=O)/C=C/c3cccc(C)c3)s2)cc1,13.2%
15,CC1(C)[C@@H](O)CC[C@]2(C)[C@H]3CC[C@@H]4[C@H]5[C@H](C(=O)/C=C/c6ccc(C(F)(F)F)cc6)CC[C@]5(CO)CC[C@@]4(C)[C@]3(C)CC[C@@H]12,17.8%
16,COc1cc2ncnc(Nc3ccc(OCc4cccc(F)c4)c(Cl)c3)c2cc1NC(=O)C1CCCC1,91%
17,C=C(C)[C@@H]1CC[C@]2(c3nnc(-c4ccncc4)o3)CC[C@]3(C)[C@H](CC[C@@H]4[C@@]5(C)CCC(=O)NC(C)(C)[C@@H]5CC[C@]43C)[C@@H]12,78.3%
18,CCc1cccc(CC)c1NC(=O)c1sc2nc3c(cc2c1N)CCCC3,18.2%
19,CCc1ccccc1NC(=O)c1sc2nc3c(cc2c1N)CCCC3,9.86% (active)
20,O=Cc1nc2ccccc2[nH]1,83%

row,SMILES,growth
1,C[C@@H]1CCCCCCCCC[C@H](O)C(=O)C[C@@H](SC[C@@H](O)C(=O)O)C(=O)O1,74.4%
2,C=C(C)[C@@H]1CC[C@]2(C(=O)N3CCN(CC)CC3)CC[C@]3(C)[C@H](CC[C@@H]4[C@@](C)(CCC(=O)N5CCN(CC)CC5)[C@H](C(=C)C)CC[C@]43C)[C@@H]12,5.68% (active)
3,Brc1ccc(Cn2nnnc2-c2ccn(-c3ccccc3)n2)cc1,56.4%
4,CCCCN1CCCCn2c1nc1c2c(=O)n(C)c(=O)n1C,87.6%
5,CCCCC[C@H]1CC=C2C(=O)C=C[C@@H]2CC=CCCCC(=O)O[C@@H](CCCCC)CC=C2C(=O)C=C[C@@H]2CC=CCCCC(=O)O[C@@H](CCCCC)CC=C2C(=O)C=C[C@@H]2CC=CCCCC(=O)O1,-6.53% [8.75 µM] (active)
6,CC(C)=CCC[C@](C)(O)[C@H]1CC[C@]2(C)[C@@H]1CC[C@@H]1[C@@]3(C)C/C(=C/c4cccc([N+](=O)[O-])c4)C(=O)C(C)(C)[C@@H]3CC[C@]12C,72.7%
7,Cn1cc(-c2csc(-c3cn(CCNC(=O)OC(C)(C)C)c4ccc(F)cc34)n2)c2cccnc21,65.3%
8,CN1CCN(CCOc2ccc(-c3cnc4c(-c5ccccc5F)cnn4c3)cc2)CC1,-12.6% (active)
9,Cc1cc(N2CCCCC2)nc(N(CCCNc2ccnc3cc(Cl)ccc23)Cc2ccco2)n1,-20.6% (active)
10,Brc1ccc2c(c1)c(-c1nc(-c3c[nH]c4ncccc34)cs1)cn2CCCN1CCCCC1,-47.5% (active)
11,NC1=C(C/C(N)=N\O)C(c2ccccc2Cl)c2c(ccc3ccccc23)O1 (centres undefined),54.7%
12,O=C1Nc2ccccc2/C1=C/c1cn(CCCn2c3ccccc3c(=O)c3ccccc32)c2ccccc12,84%
13,COC(=O)[C@]12CC[C@@H](C)[C@H](C)[C@@H]1C1=CC[C@@H]3[C@@]4(C)C(c5ncon5)=C[C@@](C)(CO)C4=CC[C@@]3(C)[C@]1(C)CC2,-15.5% (active)
14,c1ccc(CN2C(c3ccccc3)=Nc3ccccc3C2c2c[nH]c3ccccc23)cc1 (centres undefined),-17.8% (active)
15,CC1(C)NCCC[C@]2(C)[C@H]3CC[C@@H]4[C@H]5[C@H](C(=O)/C=C/c6ccccn6)CC[C@]5(CO)CC[C@@]4(C)[C@]3(C)CC[C@@H]12,-19.6% (active)
16,Cc1cccc(C)c1NCc1nc(-c2ccccc2)n[nH]1,102%
17,COc1cccc(-c2nn(-c3ccccc3)cc2-c2ccnc(NCCNS(=O)(=O)c3cccc(F)c3)c2)c1,9.17% (active)
18,N#C/C(=C\c1ccc(-c2ccc(Cl)cc2)o1)c1nc(-c2ccco2)cs1,95%
19,COc1cc(-c2cc3cc(O)ccc3oc2=O)cc(OC)c1OC,84%
